Laboratory results taken from PMC4336329 (PLoS ONE, 2015).
The whole screen tested about 310,000 compounds, of which about 14,000 (4.5%) showed an effect of 50% or more. Effects have a minus sign here. For the sample, strong results were picked, then their nearest neighbours and some compounds at random.

Target: human ether-à-go-go-related gene (hERG) potassium channel (human, UniProt Q12809)
Test: primary screen, population patch clamp on CHO cells stably expressing hERG; higher = less effect of the substance
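Further: peak tail current of the secondary pulse compared with the same well before compound.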

Chain of human ether-à-go-go-related gene (hERG) potassium channel (Q12809 whole entry, looked up): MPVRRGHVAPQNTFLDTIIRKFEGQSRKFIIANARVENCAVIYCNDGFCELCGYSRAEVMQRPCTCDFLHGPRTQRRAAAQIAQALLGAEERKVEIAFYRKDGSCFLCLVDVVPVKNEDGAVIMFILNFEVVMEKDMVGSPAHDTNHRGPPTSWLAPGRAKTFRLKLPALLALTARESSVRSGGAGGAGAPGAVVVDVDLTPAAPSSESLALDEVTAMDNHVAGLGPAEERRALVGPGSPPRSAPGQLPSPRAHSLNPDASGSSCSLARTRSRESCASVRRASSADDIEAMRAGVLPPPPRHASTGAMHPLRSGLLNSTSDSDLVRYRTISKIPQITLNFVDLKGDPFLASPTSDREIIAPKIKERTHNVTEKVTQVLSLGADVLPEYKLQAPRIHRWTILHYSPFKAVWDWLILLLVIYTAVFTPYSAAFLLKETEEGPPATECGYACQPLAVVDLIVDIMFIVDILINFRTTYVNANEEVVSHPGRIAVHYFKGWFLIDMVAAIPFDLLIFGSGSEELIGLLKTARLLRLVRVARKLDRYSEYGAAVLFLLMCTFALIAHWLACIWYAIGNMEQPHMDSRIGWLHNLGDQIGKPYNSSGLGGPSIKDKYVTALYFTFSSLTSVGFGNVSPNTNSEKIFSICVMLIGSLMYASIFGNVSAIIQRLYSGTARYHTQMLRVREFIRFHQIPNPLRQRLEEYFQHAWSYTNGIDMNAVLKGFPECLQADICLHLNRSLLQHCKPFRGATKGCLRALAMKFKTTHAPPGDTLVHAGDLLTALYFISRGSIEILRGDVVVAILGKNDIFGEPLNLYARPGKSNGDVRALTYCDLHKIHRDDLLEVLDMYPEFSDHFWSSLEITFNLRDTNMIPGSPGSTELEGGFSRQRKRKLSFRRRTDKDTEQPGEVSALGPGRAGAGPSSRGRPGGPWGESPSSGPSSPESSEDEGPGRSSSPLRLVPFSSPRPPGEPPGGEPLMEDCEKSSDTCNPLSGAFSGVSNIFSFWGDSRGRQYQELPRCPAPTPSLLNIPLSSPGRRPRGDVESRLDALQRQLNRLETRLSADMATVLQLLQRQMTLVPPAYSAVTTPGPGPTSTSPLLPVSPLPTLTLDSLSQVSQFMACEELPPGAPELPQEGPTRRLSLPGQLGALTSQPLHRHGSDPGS

| SMILES | hERG current change (%, negative = inhibition) at 10uM [%] |
| --- | --- |
| CCN1/C(=C/C=C/C=C/C=C/c2sc3ccccc3[n+]2CC)Sc2ccccc21.[I-] | -49.5 |
| CN1CCN(Cc2cc(=O)oc3cc4c(cc23)CCC4)CC1 | -8.2 |
| Cc1csc2c(N3CCN(C(=O)Nc4ccc(OC(F)(F)F)cc4)CC3)ncnc12 | -32.9 |
| CCOc1ccc(/C=N/Nc2cc(C)nc(N3CCOCC3)n2)cc1 | 3.47 |
| CCCC1=C(C(=O)OCC)C(c2ccc(F)cc2)n2ncnc2N1 (stereo not drawn) | -21.3 |
| CC(OC(=O)CCC(=O)c1ccccc1)C(=O)Nc1ccc(F)cc1 (stereo not drawn) | -284 |
| N#Cc1ccc(CN2CCN(C(=O)Cn3nc(C(N)=O)c4ccccc4c3=O)CC2)cc1 | -70 |
| O=C(/C=C/c1ccccc1)C1C(=O)c2ccccc2C1=O | -0.201 |
| CN(CC(=O)Nc1cccc(F)c1)C(=O)/C=C/c1ccc2ccccc2n1 | 7.19 |
| C/C=C/c1ccc(OCC(O)CN2CCCCCCC2)c(OC)c1 (stereo not drawn) | -35.4 |
| CCN(CC)P(=S)(c1c(C)nc2ccccn12)c1c(C)nc2ccccn12 | -9.33 |
| C[C@]12CCC(=O)C=C1CC[C@@H]1[C@@H]2CC[C@@]2(C)[C@H]1CC[C@]2(O)C(=O)CO | 9.17 |
| COC(=O)c1cc(S(=O)(=O)NCC2CCN(Cc3ccc(C)cc3)CC2)cn1C | -52 |
| COc1cccc(C(=O)N/N=C/c2ccc(OC)c(COc3ccccc3C(N)=O)c2)c1 | -2.25 |
| O=C(NCc1ccco1)c1cc2cc3ccc(Cl)cc3nc2o1 | 4.32 |
| O=C(NCCCN1CCOCC1)c1sc2ccccc2c1Cl | -9.81 |
| CS(=O)(=O)c1cccc(C(=O)Nc2ccc(-c3nc4ccccc4[nH]3)cc2)c1 | 11.5 |
| C#Cc1ccc([C@H]2C=C(C(=O)N3CCN(Cc4ccc5c(c4)OCO5)CC3)O[C@@H](OCc3ccc(CO)cc3)C2)cc1 | -7.23 |
| COc1ccccc1NC(=O)N1CCC(c2nc3cc(C)c(C)cc3[nH]2)CC1 | -53.3 |
| CCOCC(=O)Nc1ccc(Br)c(C)c1 | 4.88 |
| C[N+](C)(C)CCN(Cc1ccc(Cl)cc1)c1ccccn1.[I-] | -14.4 |
| COc1cc(C(=O)NC2CCCC2)c(Br)c(OC)c1OC | 7.61 |
| COc1ccc(C(OCC(O)CNCCc2ccc(S(N)(=O)=O)cc2)c2ccc(OC)cc2)cc1 (stereo not drawn) | -43.2 |
| CCCCOc1ccc(NC(=O)C(=O)NCCC2=CCCCC2)cc1 | 2.25 |

| SMILES | hERG current change (%, negative = inhibition) at 10uM [%] |
| --- | --- |
| COc1ccc(-c2cc(C(=O)N/N=C(\C)c3cccnc3)c3ccccc3n2)cc1 | 8.87 |
| Cc1ccc(SC/C(O)=C(\C#N)c2nc3ccccc3s2)cc1 | 29.9 |
| COc1ccc(C(=O)C(C)OC(=O)c2nc3nccc(C)n3n2)cc1 (stereo not drawn) | 2.98 |
| COc1ccc(NC(=O)CS(=O)CC(=O)NCC2OCCc3ccccc32)cc1 (stereo not drawn) | 16.2 |
| CCCN1CCN(CCCNC(=O)Cn2nc(-c3ccccc3)ccc2=O)CC1 | -22.2 |
| O=C(c1ccc(OC2CCN(C/C=C/c3ccc(F)cc3)CC2)cc1)N1CCCC1 | -75.5 |
| Cc1cc(/C=C(\C#N)C(=O)O)c(C)n1CCC(C)C | 10.5 |
| CCn1c(SCC(=O)Nc2nc3ccc(OC)cc3s2)nnc1-c1ccoc1C | -32.3 |
| CC(C)(C)c1nn(-c2ccccc2)c2[nH]c(=O)c(CNc3ccc4c(c3)OCCO4)cc12 | -4.99 |
| Cn1c(N)c(C(=O)COC(=O)COc2ccc(Cl)cc2)c(=O)n(C)c1=O | -23.1 |
| Cc1cc(Br)cn2ccnc12 | -6.51 |
| FC(F)Oc1ccc(NC(=S)NCc2ccccc2)cc1 | -36.9 |
| CCc1nnc(NC(=O)CSc2nnnn2-c2cccc(C(=O)OC)c2)s1 | 8.39 |
| Cn1nc(C(=O)N2CCN(c3cccc(Cl)c3)CC2)c2c1-c1ccccc1S(=O)(=O)C2 | -53.4 |
| COc1ccc(CC(=O)Nc2c(C(=O)N3CCN(c4ncccn4)CC3)oc3ccccc23)cc1OC | -46.8 |
| CCOc1ccccc1C(=O)Nc1ccsc1C(=O)OC | -0.813 |
| O=C(c1cc(-c2ccco2)nc2ccccc12)N1CCN(Cc2ccccc2)CC1 | -42.8 |
| COCc1ccc(C(=O)N2CCCC(N3CCN(c4ccccc4C)CC3)C2)s1 (stereo not drawn) | -34.7 |
| CC(C)=CCCC1=CCC(/C(C)=N/NC(N)=O)CC1 (stereo not drawn) | -53.7 |
| COc1ccccc1/C=N/NC(=O)C1=NNC(c2ccccc2)(c2ccccc2)C1 | 2.43 |
| CCOc1ccc(NC(=O)CCNC(=O)c2ccco2)cc1 | 6.08 |
| COc1cc(C)ccc1OCCOCCOc1cccc2ccc(C)nc12.O=C(O)C(=O)O | -29.3 |
| CC1CCCC(NC(=S)Nc2cccc(S(=O)(=O)N(C)C)c2)C1C (stereo not drawn) | 13.7 |
| O=C(Nc1ccc(Cl)cc1)C1CCCN(c2ncnc3c2nc2n3CCCCC2)C1 (stereo not drawn) | -50.1 |

| SMILES | hERG current change (%, negative = inhibition) at 10uM [%] |
| --- | --- |
| COc1ccc(NC(=O)c2cc(OC)c(OC)c(OC)c2)cc1S(=O)(=O)N1CCCCC1 | 15.5 |
| O=C(Cc1ccc(Cl)cc1)Nc1ccc(CN2CCCCC2)cc1 | -64.9 |
| Cc1ccc(S(=O)(=O)NCC(=O)N(CC(=O)NCc2ccco2)Cc2ccccc2)cc1 | -10.2 |
| COCC1CCN(C(=O)C2CCN(c3nc(-c4ccccc4)nc4c3CCC4)CC2)C1 (stereo not drawn) | -76.5 |
| CCOC(=O)c1ccc2ncc(C(=O)OCC)c(NCCCN3CCOCC3)c2c1 | -47.3 |
| C[C@@H](CN1C2=NC[C@H](Cc3ccc(O)cc3)N2C[C@H]1Cc1ccc(O)cc1)NC(=O)CCC1CCCCC1 | -10.3 |
| COc1ccc(C(=O)N2CCN=C2SC)cc1 | 1.04 |
| CC(C)CN1C(=O)C(=O)N(CC(=O)c2ccc[nH]2)C1=O | 1.48 |
| O=C1NC(=O)C(CCc2ccncc2)(Cc2ccc(OCc3ccccc3)cc2)C(=O)N1 | 11.8 |
| Cc1ccc(C2(C)NC(=O)N(CC(=O)NNC(=O)c3ccoc3C)C2=O)cc1 (stereo not drawn) | 26.6 |
| COc1ccc(S(=O)(=O)N2CCCCCC2)cc1C(=O)N(C)CCOc1ccc(Cl)cc1 | -47.7 |
| Oc1ccc(Br)cc1CNc1cnc2ccccc2c1 | 16.4 |
| O=C(Nc1ccc(F)cc1)C1COc2ccccc2O1 (stereo not drawn) | 9.07 |
| CCOc1cc(C(=O)N/N=C/c2ccoc2)cc(OCC)c1OCC | 5.67 |
| COc1ccccc1N(CC(O)COc1c(C)cc(C)cc1C)S(=O)(=O)c1ccccc1 (stereo not drawn) | -0.161 |
| CCCNC(=O)C1CCN(c2cc(-c3ccccc3)nc3ncnn23)CC1 | -75.8 |
| CCn1c(CSCc2ccc(F)cc2)nnc1SCC(=O)N1CCN(c2ccccc2)CC1 | -58.6 |
| COc1cccc(C(=O)Oc2ccc3ccc(=O)oc3c2)c1 | 42.3 |
| Cc1ccc(C(C)C)c(OCC(=O)N2CCN(Cc3nc4cc([N+](=O)[O-])ccc4n3C)CC2)c1 | -65.8 |
| CCC(C)(C)n1nnnc1CN1CCC(c2nc3ccc(C)cc3[nH]2)CC1 | -48.3 |
| CCC(Oc1ccccc1)C(=O)N1CCC(C(N)=O)CC1 (stereo not drawn) | 15.8 |
| Cc1ccccc1-c1nc(CN2CCC(C(=O)NCc3cccs3)CC2)c(C)o1 | -70.5 |
| CN(C(=O)C1CCC(=O)N(CCc2ccc(Cl)cc2)C1)C1CCOCC1 (stereo not drawn) | 10.7 |
| CCCCCCn1cc(C(=O)O)c(=O)c2ccccc21 | -75.8 |

| SMILES | hERG current change (%, negative = inhibition) at 10uM [%] |
| --- | --- |
| CC1=CC(=C2C(=O)NC(=S)NC2=O)C=C(C(F)(F)F)N1CCc1ccccc1 | 12.9 |
| CCN(CC(=O)Nc1ccc(NC(C)=O)cc1)C(=O)/C=C/c1cn(-c2ccccc2)nc1-c1ccc(F)cc1 | 5.58 |
| Cc1onc(-c2ccccc2)c1C(=O)OCC(=O)NC(=O)c1ccccc1 | -31.1 |
| O=C(OCC(=O)N1CCCC1)c1ccc(NS(=O)(=O)c2cccs2)cc1O | 17.1 |
| CC1(C)CC(=O)C=C(NCCO)C1 | -0.4 |
| CCCOc1cccc(C2C(C(=O)c3ccc(C)o3)=C(O)C(=O)N2CCN2CCOCC2)c1 (stereo not drawn) | 10.5 |
| CCOc1ccc(C2CC(c3ccc(CC)cc3)Nc3nc(N)nn32)cc1 (stereo not drawn) | 1.96 |
| Cc1nc2ncnn2c(C)c1CCC(=O)N1CCCCC1 | -2.79 |
| COCc1ccc(CN2CCc3c([nH]c4ccccc34)C2CC(C)C)o1 (stereo not drawn) | -58.7 |
| COc1ccc(/C=N/NC(=O)c2ccoc2C)cc1CN1CCN(c2ccc(F)cc2)CC1 | -76.8 |
| Cc1cc(C)c(C#N)c(N2CCN(CCOc3ccc(Cl)cc3)CC2)n1 | -33.6 |
| O=C(O)CCCn1cc(NC(=O)c2ccco2)cn1 | 26.7 |
| CCCc1cc(=O)[nH]c(SCC(=O)c2c(N)n(C3CC3)c(=O)[nH]c2=O)n1 | 6.85 |
| CCOc1ccc(NC(=O)CN2CCN(C3c4ccccc4-c4ccccc43)CC2)cc1 | -40.3 |
| CCCn1c(=N)n(CC(O)c2ccc(C)cc2)c2ccccc21.Cl (stereo not drawn) | -65.6 |
| Cc1ccc(OCCn2c(=O)sc3ccccc32)cc1 | 4.98 |
| CCn1c(SCC(=O)Nc2cc(C)on2)nnc1-c1ccc(S(=O)(=O)N2CCN(C)CC2)cc1 | -23.1 |
| O=C(NCC1CCCN1S(=O)(=O)c1cccs1)c1ccc([N+](=O)[O-])cc1 (stereo not drawn) | -55.2 |
| CCOC(=O)C1(Cc2ccc(OC)cc2)CCN(S(C)(=O)=O)CC1 | 25.6 |
| O=C(CCN=C1NS(=O)(=O)c2ccccc21)OCC(=O)c1ccc(F)cc1 | -3.17 |
| COc1cc(Br)cc(CN2CCN(C/C=C/c3ccccc3)CC2)c1O | -32.1 |
